Reference: the supplement of paper PMC6555819

What was measured:
Test in all cases: PBM binding z-score (relative to random genomic background probes); higher = stronger binding; sequences stand for … in GC…GCGATTGACAGCGTAGAATGAAGG
[1] = system: RARb homodimer (NR concentration 270 nM)
Outline: (§1)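 For binding z-scores, the reference was random background probes on custom Agilent 4×180K protein-binding microarrays. These arrays were incubated 1 h with ligand-free nuclear receptor dimers in PBS pH 7.4, 2% milk, 0.02% Triton X-100, 1 mM DTT, 0.2 mg/mL BSA and 0.4 mg/ml salmon testes DNA. Fluorescence was scanned after antibody detection of each partner (one per run) and regression-normalized.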

[2] = system: RARg:RXRa (NR concentration 270 nM, RXRa partner concentration 90 nM)
Outline: as §1

[3] = system: RARg homodimer (NR concentration 270 nM)
Outline: as §1

[4] = system: RXRa DBDmut IVT, anti-RXR (DBD mutation: RXRa K156A/R161A, NR concentration 90 nM)
Outline: as §1

[5] = system: RXRa homodimer (NR concentration 180 nM)
Outline: as §1

[6] = system: THRa:RXRa (NR concentration 90 nM, RXRa partner concentration 90 nM)
Outline: as §1

[7] = system: THRa homodimer (NR concentration 90 nM)
Outline: as §1

[8] = system: VDR homodimer (NR concentration 270 nM)
Outline: as §1

Sequence | PBM binding z-score [1] | PBM binding z-score [2] | PBM binding z-score [3] | PBM binding z-score [4] | PBM binding z-score [5] | PBM binding z-score [6] | PBM binding z-score [7] | PBM binding z-score [8]
TCTCGGAGGACACGAAGGTCAGAACTTTCCAGAG | 3.24 | 2.59 | 3.24 | 1.26 | 1.51 | 2.69 | 1.15 | 1.45
TCATATAGGTAAACGCTAGGTGAAAGTCCGATCT | 0.416 | 0.628 | 0.523 | 1.63 | 0.944 | 1.52 | 0.385 | 0.251
CGAACTCGGTCAAGGACAGTGAATCTCCGCACGC | 1.7 | 1.95 | 2.98 | 0.656 | 0.345 | 2.15 | 1.37 | 0.261
TGTCAAAGTTCAAAAGTAACGTAAGTATCCACAC | 3.09 | 5.13 | 5.21 | 4.25 | 4.57 | 1.86 | -0.26 | 3.51
CATACTAGGTCAAGGTCAAAGTCGGTTTGTGCCA | 5.08 | 6.18 | 6.66 | 3.15 | 5.93 | 4.24 | 3.85 | 4.88
ATCTCTCGGTAACCAAGTTCAGTGAATGCCGAAC | 1.51 | 0.706 | 0.621 | 0.703 | 0.383 | 0.98 | 0.603 | 2.26
ACAGACAGGTGAGTGAAGGTAACTTAGCTGGACG | -0.0414 | 0.357 | 0.463 | -0.514 | 0.233 | 1.46 | -0.186 | -0.226
